Calls of active or inactive are those of the source. The calls were made as follows: active = hit-call score of the fitted dose curve at least 0.9, where 1 is the maximum; inactive = score below 0.9.
target: human CHK1 (CHEK1) CAMK Kinase, CHEK1 (gene 1111) (UniProt O14757); experiment: ERF_TW_ENZ_hCHK1: Eurofins (ERF) Enzymatic Radiometric [10 uM ATP] KinaseProfiler LeadHunter Assay for human CHK1 (CHEK1) CAMK Kinase
Experimental: ERF_TW_ENZ_hCHK1 is a biochemical, single-readout assay that uses extracted gene-proteins in a cell-free assay. Measurements were taken 0.5 hour after chemical dosing in a 96-well plate. See CHK1 Human CAMK Kinase Enzymatic Radiometric Assay [10 uM ATP], Panlabs.ERF_TW_ENZ_hCHK1 is an assay component calculated from the ERF_TW_ENZ_hCHK1 assay. It is designed to measure enzyme activity using a type of enzyme reporter as detected by scintillation counting with radiometry technology.Data from the assay component ERF_TW_ENZ_hCHK1 was analyzed at the assay endpoint, ERF_TW_ENZ_hCHK1, in the positive analysis fitting direction relative to DMSO as the negative control and baseline of activity. Using a type of enzyme reporter, loss-of-signal activity can be used to understand changes in enzymatic activity as they relate to gene CHEK1. To generalize the intended target to other relatable targets, this assay endpoint is annotated to the kinase intended target family, where the subfamily is serine/threonine kinase.
CHK1 (h) is incubated with 8 mM MOPS pH 7.0, 0.2 mM EDTA, 200 uM […], 10 mM MgAcetate and [gamma-33P]-ATP (specific activity and concentration as required). The reaction is initiated by the addition of the Mg/ATP mix. After incubation for 40 minutes at room temperature, the reaction is stopped by the addition of phosphoric acid to a concentration of 0.5%. An aliquot of the reaction is then spotted onto a filter and washed four times for 4 minutes in 0.425% phosphoric acid and once in methanol prior to drying and scintillation counting. Test Sample Requirements: Compound should be supplied in 100%DMSO. We require a stock solution at a concentration of at least 50x higher than the Final Assay Concentration of your cpd. A 10mM stock is also acceptable. When ordering fewer than 60 kinase assays, we need 120uL of 50x concentrated stock. For more than 60 assays, we need 420uL of 50xcc stock. Please apply the conversion if you provide 10mM stock solution or compounds in powder form (pre-weighed is required). From 50 cpds supplied as solids, the TAT will be extended.

human CHK1 (CHEK1) CAMK Kinase, CHEK1 (gene 1111), sequence (O14757 whole entry, looked up): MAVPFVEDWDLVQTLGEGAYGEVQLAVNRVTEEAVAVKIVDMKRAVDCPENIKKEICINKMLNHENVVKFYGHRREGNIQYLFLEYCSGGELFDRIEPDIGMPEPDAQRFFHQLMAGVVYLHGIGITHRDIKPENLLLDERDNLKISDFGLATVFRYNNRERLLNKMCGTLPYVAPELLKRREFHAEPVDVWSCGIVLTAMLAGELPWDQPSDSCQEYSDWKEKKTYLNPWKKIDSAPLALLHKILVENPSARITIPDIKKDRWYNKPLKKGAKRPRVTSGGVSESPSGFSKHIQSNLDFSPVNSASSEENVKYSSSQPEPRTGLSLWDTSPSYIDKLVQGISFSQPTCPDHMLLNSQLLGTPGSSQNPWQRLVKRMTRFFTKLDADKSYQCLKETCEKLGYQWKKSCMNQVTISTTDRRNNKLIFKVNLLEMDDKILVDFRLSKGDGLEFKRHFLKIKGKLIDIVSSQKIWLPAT

SMILES	outcome	AC50
COc1cc(CCC(=O)CC(=O)CCc2ccc(O)c(OC)c2)ccc1O	inactive	–
O=C(/C=C/c1ccc(O)cc1)CC(=O)/C=C/c1ccc(O)cc1	–	2.95 µM (active)
COc1cc(/C=C/C(=O)CC(=O)/C=C/c2ccc(O)c(OC)c2)ccc1O	–	2.59 µM (active)

Source: PubChem BioAssay AID2284078 (EPA ToxCast)
